The text below walks through data of PubChem BioAssay.

A short description of assay [1]: resazurin metabolic signal in HepG2 cells – cell-based, resazurin fluorescence, 24 h, PK04 Diversity Set, profiling panel (AID 1172). Note: test concentration not given here. Particulars: HepG2 viability, higher = more signal.
Assay [2] is described as follows: budding yeast growth changes without added modifier – OD600, strain BY4716, 24 h, basal condition, primary screen (AID 1173). Particulars: S. cerevisiae BY4716 growth, OD600, 24 h; higher = more signal, called active from +8 up or from −8 down.
The nature of assay [3]: viability profiling in MM1S myeloma cells – cell-based, resazurin fluorescence, basal, 24 h, PK04 Diversity Set, profiling panel (AID 1174).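 Note: MM1S multiple myeloma cell line; test concentration not given here.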 The settings on record: higher = more signal, called active from +8 up or from −8 down. (Resazurin is reduced to fluorescent resorufin, in cell work by metabolically active cells.)
Assay [4] has as its target Dihydroorotate dehydrogenase (quinone), mitochondrial (Plasmodium falciparum (isolate 3D7)) (UniProt Q08210). In words: inhibition of P. falciparum DHODH – biochemical, C-terminal His tag, absorbance 600 nm, primary screen (AID 1175).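 Note: recombinant parasite enzyme with a five histidine tag at its C terminus; test concentration not given here.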 The settings on record: PfDHODH enzyme, DCIP absorbance 600 nm; higher = more signal, called active from +8 up or from −8 down.
Assay [5] is described as follows: inhibition of PAO1 biofilm formation – strain PAO1, LB-PBS medium, absorbance 600 nm, primary screen (AID 1176). Note: test concentration not given here. Particulars: P. aeruginosa PAO1 growth/biofilm, A600, 12 h; higher = more signal.
Assay [6] can be described thus: growth modulation of vineyard yeast isolate – strain RM11-1a, OD600, basal, 24 h, primary screen (AID 1177).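 Note: cultures grown under basal conditions with no added stressor; test concentration not given here.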 Particulars: S. cerevisiae RM11-1a growth, OD600, 24 h; higher = more signal, called active from +8 up or from −8 down.
A short description of assay [7]: growth of efflux-deficient E. coli DRC39 – strain DRC39, OD650, 24 h, E. coli filamentation inducers, primary screen (AID 1178).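 Note: growth measured as culture turbidity by optical density at 650 nm; test concentration not given here.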 Particulars: E. coli DRC39 acrAB, higher = more signal, called active from +8 up or from −8 down.
Assay [8] is described as follows: growth of efflux-deficient E. coli DRC39 – strain DRC39, OD650, 48 h, E. coli filamentation inducers, primary screen (AID 1179).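 Note: screen aims at cell division blockers that make cells filament.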 Particulars: E. coli DRC39 delta-acrAB growth, higher = more signal, called active from +8 up or from −8 down.
Assay [9] can be described thus: viability profiling in RPMI8226 myeloma cells – cell-based, resazurin fluorescence, basal, 24 h, PK04 Diversity Set, profiling panel (AID 1180).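 Note: RPMI8826 multiple myeloma cell line at 5000 cells per well; test concentration not given here.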 The settings on record: higher = more signal.
Assay [10] has as its target E3 ubiquitin-protein ligase XIAP (Homo sapiens) (UniProt P98170). Kind of assay: small molecules binding XIAP protein – biophysical, small-molecule microarray, fluorescence 635 nm, primary screen (AID 1181).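 Note: score merges 667 nm emission and signal to noise over triplicate slides.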 The settings on record: higher = more signal.

Molecules are shown by their SMILES. The source made the active and inactive calls. Unless noted, the rule behind the calls is not given here.

E3 ubiquitin-protein ligase XIAP (Homo sapiens), sequence (P98170 whole entry, looked up): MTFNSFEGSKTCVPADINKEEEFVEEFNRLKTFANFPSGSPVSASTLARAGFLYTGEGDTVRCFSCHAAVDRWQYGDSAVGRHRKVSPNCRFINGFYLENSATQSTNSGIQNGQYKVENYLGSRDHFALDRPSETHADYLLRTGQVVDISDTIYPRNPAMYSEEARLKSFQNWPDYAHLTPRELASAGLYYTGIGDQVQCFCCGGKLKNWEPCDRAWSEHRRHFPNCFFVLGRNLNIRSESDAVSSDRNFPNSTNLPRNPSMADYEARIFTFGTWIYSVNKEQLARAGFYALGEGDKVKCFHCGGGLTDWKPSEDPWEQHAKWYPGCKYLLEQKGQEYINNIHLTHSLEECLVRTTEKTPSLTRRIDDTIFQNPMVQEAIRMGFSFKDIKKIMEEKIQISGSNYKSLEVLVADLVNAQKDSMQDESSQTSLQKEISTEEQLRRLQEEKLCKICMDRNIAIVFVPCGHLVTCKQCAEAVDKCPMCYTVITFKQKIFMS
Dihydroorotate dehydrogenase (quinone), mitochondrial (Plasmodium falciparum (isolate 3D7)), sequence (Q08210 whole entry, looked up): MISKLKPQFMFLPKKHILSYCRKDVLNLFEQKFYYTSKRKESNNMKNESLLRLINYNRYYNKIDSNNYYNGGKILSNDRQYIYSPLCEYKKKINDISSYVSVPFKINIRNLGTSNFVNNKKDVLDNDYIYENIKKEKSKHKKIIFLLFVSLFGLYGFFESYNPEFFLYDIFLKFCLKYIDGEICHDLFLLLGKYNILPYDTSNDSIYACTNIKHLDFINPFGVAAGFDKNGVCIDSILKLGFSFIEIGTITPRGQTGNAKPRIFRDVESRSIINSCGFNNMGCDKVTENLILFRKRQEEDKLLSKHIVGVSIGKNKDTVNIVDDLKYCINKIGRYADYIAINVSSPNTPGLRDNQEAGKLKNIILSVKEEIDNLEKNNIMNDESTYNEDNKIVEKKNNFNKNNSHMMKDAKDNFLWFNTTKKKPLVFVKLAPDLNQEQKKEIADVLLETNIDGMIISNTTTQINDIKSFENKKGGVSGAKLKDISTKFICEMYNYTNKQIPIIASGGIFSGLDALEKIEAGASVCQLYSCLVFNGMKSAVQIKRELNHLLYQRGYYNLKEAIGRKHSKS

Regarding `COC(=O)[C@@]1(Cc2ccc(OC)cc2)[C@H]2c3cc(C(=O)N(C)C)n(Cc4ccsc4Br)c3C[C@H]2CN1C(=O)c1ccccc1`, the z-score is -0.0214 in assay [1]; 1.52 (inactive) in [2]; -0.807 (inactive) in [3]; 0.0539 (inactive) in assay [5]; 1.89 (inactive) in [6]; -0.656 (inactive) in assay [7]. Also, the z-score was -0.377 (inactive) in assay [8] and -0.907 in assay [9]. Besides, the composite z-score in [4] was 0.184 (inactive); in assay [10] it was 0.452.

Take `COCCOC(=O)N1C(=O)[C@@]2(c3cc(C#CCC(C(=O)OC)C(=O)OC)ccc31)[C@H](C(=O)N1CCc3cc(OC)c(OC)cc3C1)[C@H]1C(=O)O[C@H](c3ccccc3)[C@H](c3ccccc3)N1[C@@H]2c1ccc(O)cc1`: the z-score in assay [1] is 0.227; in [2] it was 0.541 (inactive); in assay [3] it was -0.0494 (inactive); in assay [5] it was -0.0757 (inactive); in assay [6], 1.34 (inactive); in assay [7], 0.992 (inactive). Moreover, the z-score in assay [8] was 0.199 (inactive); in [9], -0.888. In addition, the composite z-score is -0.0728 (inactive) in [4] and -0.0034 in assay [10].

For the compound `C=CCC(OC(C)=O)[C@@H]1[C@@H](N(Cc2cccc3ccccc23)C(=O)c2ccc(C)cc2)c2cc(OCCCO)ccc2N1C(=O)c1ccc2ccccc2n1` (stereo not given in full), the z-score in assay [1] is 0.374; in assay [2] it was -1.13 (inactive); in [3] it was 0.36 (inactive); in assay [5] it was -0.877 (inactive); in assay [6], -1.88 (inactive); in [7], 0.257 (inactive). The z-score in assay [8] is 0.91 (inactive); in [9], 0.78. Further, the composite z-score in assay [4] is -1.35 (inactive); in assay [10], -0.0535.

`O=C1C2C=CC(C(O)c3cccc(O)c3)N(Nc3ccccc3F)C2C(=O)N1c1ccccc1` (stereo not given): the z-score in assay [1] was 0.244; in assay [2], -14.7 (active); in assay [3], -0.343 (inactive); in assay [5], 1.22 (inactive); in [6], -7.32 (inactive); in assay [7], 0.684 (inactive). Moreover, the z-score was 0.573 (inactive) in assay [8] and 0.133 in assay [9]. Also, the composite z-score in [4] is -2.46 (inactive); in assay [10] it was 0.0345.

Take `Cc1c(-c2ccc(-c3ccc(Cl)c(Cl)c3)o2)nc(-c2ccccc2)c2c1CO[Si]2(C(C)C)C(C)C`: the z-score in assay [1] was 0.368; in [2], -0.922 (inactive); in assay [3] it was -2 (inactive); in assay [5], 0.82 (inactive); in assay [6] it was -0.569 (inactive); in assay [7], 0.575 (inactive). For the same compound, the z-score is 0.462 (inactive) in assay [8] and -0.639 in assay [9]. The composite z-score in [4] was -0.063 (inactive); in assay [10], 0.504.

As to `CN(C)CCCC[C@@H]1NC(=O)[C@H]2C[C@@H](C(=O)NCc3ccc(F)cc3)[C@@H](c3ccc(O)cc3)N2C1=O`, the z-score is 0.222 in assay [1]; -0.549 (inactive) in assay [2]; 0.766 (inactive) in [3]; -0.832 (inactive) in assay [5]; -0.649 (inactive) in [6]; 0.11 (inactive) in assay [7]. For the same compound, the z-score in assay [8] was 0.182 (inactive); in assay [9], 0.382. Moreover, the composite z-score in assay [4] was -1.54 (inactive); in assay [10] it was 0.207.

As for `C=CCNC(=O)[C@H]1[C@@H]2C(=O)O[C@@H](c3ccccc3)[C@@H](c3ccccc3)N2[C@@H](c2ccccc2OCCO)[C@]12C(=O)N(C(=O)OCCOC)c1ccccc12`, the z-score was -0.293 in assay [1]; 1.52 (inactive) in assay [2]; -1.04 (inactive) in [3]; 2.98 (inactive) in assay [5]; 2 (inactive) in assay [6]; 0.225 (inactive) in [7]. Besides, the z-score in [8] was -0.369 (inactive); in [9], -2.9. For the same compound, the composite z-score was 0.692 (inactive) in assay [4] and 0.0797 in assay [10].

On to `[N-]=[N+]=NCc1ccccc1C[C@]1(C(=O)O)COC(c2ccc(OCCCO)cc2)=N1`, for which the z-score in assay [1] was 0.24; in assay [2], 0.59 (inactive); in assay [3], -0.591 (inactive); in assay [5], 0.37 (inactive); in assay [6], -0.163 (inactive); in [7] it was -0.149 (inactive). Moreover, the z-score in assay [8] was -0.0558 (inactive); in assay [9], -0.279. Moreover, the figures for the composite z-score in [4] and in [10] were 1.54 (inactive) and -0.445, respectively.

On to `C=CCC(OC(C)=O)[C@@H]1[C@@H](N(Cc2ccc(-c3cccc(C(F)(F)F)c3)o2)C(=O)Cc2ccc(OC)cc2)c2cc(OCCCO)ccc2N1C(=O)c1ccc2ccccc2n1` (stereo not given in full), for which the z-score in [1] is -0.777; in assay [2], -0.791 (inactive); in [3], 0.271 (inactive); in assay [5] it was -0.817 (inactive); in assay [6] it was -0.188 (inactive); in assay [7], -0.267 (inactive). The z-score was -0.446 (inactive) in assay [8] and 0.0494 in assay [9]. Further, the composite z-score is -0.0941 (inactive) in [4] and 0.36 in [10].

In the case of `C=CCNC(=O)[C@H]1[C@@H]2C(=O)O[C@@H](c3ccccc3)[C@@H](c3ccccc3)N2[C@@H](c2ccc(O)cc2)[C@]12C(=O)Nc1ccc(C#CC3=CCCCC3)cc12`, the z-score in assay [1] is -0.118; in [2] it was -0.147 (inactive); in [3] it was -2.44 (inactive); in [5] it was 1.41 (inactive); in assay [6], 1.87 (inactive); in assay [7], 0.322 (inactive). Besides, the z-score in assay [8] is 0.628 (inactive); in [9], -5.43. Besides, the figures for the composite z-score in assay [4] and in [10] were 0.018 (inactive) and -0.124, respectively.

In the case of `C=CC(CO)NC(=O)OCC1c2ccccc2-c2ccccc21` (stereo not given), the z-score was 0.072 in [1]; -1.46 (inactive) in assay [2]; 0.358 (inactive) in assay [3]; 0.0117 (inactive) in assay [5]; -0.917 (inactive) in assay [6]; -0.712 (inactive) in assay [7]. Besides, the figures for the z-score in assay [8] and in [9] were -0.616 (inactive) and 0.388, respectively. The composite z-score in assay [4] was -1.28 (inactive); in assay [10], -0.125.
